From PubChem BioAssay
Fam108B counter: Fam108B inhibition, counter-screen for RBBP9 inhibitors. inhibition, % at 9.51 µM. 300,000 tested, 0.33% active. recombinant Fam108B, FP-Rh probe fluorescence polarization. AID 1947;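 active means inhibition above the screen mean inhibition plus 3 SD, computed separately per campaign, cut at about 18% in these data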;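 further: inhibitors lower polarization as less probe binds the enzyme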
PME-1 primary: blocks human protein phosphatase methylesterase 1. Q9Y570. 320,000 tested, 0.53% active. AID 2130. recombinant PME-1, FP-Rh probe fluorescence polarization. inhibition, % at 5.9 µM;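 active means inhibition above the campaign mean of all compounds plus 3 SD, cut at about 26% in these data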;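 further: competitive labeling of PME-1 active site by serine hydrolase directed probe; inhibitors block probe labeling so polarization falls and inhibition rises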
PAD4 inh: blocks human protein arginine deiminase 4 | Q9UM07 | recombinant PAD4, RCA probe fluorescence polarization | inhibition, % at 6.36 µM | 330,000 tested, 0.41% active | AID 485272;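 active means percent inhibition above a cutoff equal to the mean of all tested compounds plus 3 SD, cut at about 15% in these data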
pPAFAH FP inh: pPAFAH (human) enzyme inhibition | Q13093 | recombinant pPAFAH, FP-rhodamine probe fluorescence polarization | inhibition, % at 3.39 µM | 330,000 tested, 1.5% active;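 active means inhibition above the mean inhibition across the screen plus 3 SD, cut at about 25% in these data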;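 further: inhibitors block binding of the rhodamine activity-based probe so polarization drops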
Target sequence (Q13093 whole entry, looked up): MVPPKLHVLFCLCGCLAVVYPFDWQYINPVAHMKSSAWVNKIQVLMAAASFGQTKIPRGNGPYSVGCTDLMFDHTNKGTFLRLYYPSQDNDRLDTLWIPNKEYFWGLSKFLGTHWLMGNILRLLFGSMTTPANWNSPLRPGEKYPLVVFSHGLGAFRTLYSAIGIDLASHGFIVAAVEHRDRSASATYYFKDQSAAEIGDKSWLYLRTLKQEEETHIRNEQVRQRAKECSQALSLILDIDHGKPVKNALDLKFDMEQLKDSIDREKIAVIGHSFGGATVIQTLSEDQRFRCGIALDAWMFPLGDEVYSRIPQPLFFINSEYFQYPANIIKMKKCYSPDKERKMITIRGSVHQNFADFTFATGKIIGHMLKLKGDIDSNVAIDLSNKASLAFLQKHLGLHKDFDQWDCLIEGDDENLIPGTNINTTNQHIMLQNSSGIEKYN
GSTO1 inh: blocks human GSTO1 in RBBP9 counter-screen | 300,000 tested, 1.1% active | AID 1974 | recombinant GSTO1, activity-based probe fluorescence polarization | inhibition, % at 5.96 µM | P78417;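 active means inhibition above the campaign mean inhibition plus 3 SD, cut at about 35% in these data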
Target sequence (P78417 whole entry, looked up): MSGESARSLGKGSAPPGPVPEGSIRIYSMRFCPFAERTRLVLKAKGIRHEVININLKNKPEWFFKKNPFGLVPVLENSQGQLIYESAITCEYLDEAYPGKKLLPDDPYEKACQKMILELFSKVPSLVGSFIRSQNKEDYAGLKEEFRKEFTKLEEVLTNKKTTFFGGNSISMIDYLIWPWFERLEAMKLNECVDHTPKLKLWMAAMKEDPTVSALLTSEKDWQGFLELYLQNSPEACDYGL
Of the large screens only hits and unclear results are named; the others gave an inactive call. Only some compounds are listed: those with a hit (about 2.3% of all), similar ones and a draw of the others.

CCOCC(=O)Nc1cc(C(=O)OC)ccc1C(=O)OC	GSTO1 inh 37
COc1ccc(S(=O)(=O)/N=C2/NC(=O)/C(=C/c3ccco3)S2)cc1	pPAFAH FP inh 32
O=C(CN1CCN(c2ccc(O)cc2)CC1)Nc1ccc(SC(F)F)cc1	pPAFAH FP inh 33
O=C1Nc2ccccc2SC(c2ccccc2)C1O (centres undefined)	pPAFAH FP inh 34.2
COc1ccccc1Cc1noc(-c2cc(Cl)ccc2OC)n1	pPAFAH FP inh 29
CCOC(=S)SCC(=O)Nc1nc(-c2ccc(Br)cc2)cs1	none
Cc1cc(C(=O)CCl)c(C)n1CCc1ccc(Cl)cc1	GSTO1 inh 88
Cc1ccc(-c2cc(C(=O)NN3CCOCC3)c3cc(Br)ccc3n2)o1	none
COc1ccc(-c2n[nH]c(C)c2-c2ccc(Cl)cc2)c(O)c1OC	pPAFAH FP inh 32
N#CC1=C(N)C(C#N)(C#N)[C@H](c2cccnc2)[C@H]2CN(C(=O)OCc3ccccc3)CC=C12	none
CC(C)(C)c1ccc(S(=O)(=O)N2CCC(CO)(CC3CCCCO3)CC2)cc1 (centres undefined)	none
C[C@@H]1O[C@@H](OC[C@H]2O[C@@H](Oc3c(-c4ccc(O)c(O)c4)oc4cc(O)cc(O)c4c3=O)[C@H](O)[C@@H](O)[C@@H]2O)[C@H](O)[C@H](O)[C@H]1O	none
COC(=O)CCCC1=CC2=CC(=O)C(C)(OC(=O)c3cccs3)C(=O)C2=CN1Cc1ccco1 (centres undefined)	none
N#Cc1c(NCCN)nc(-c2ccccc2)c2c1CCCC2	none
O=C(COC(=O)Cc1ccc(Br)cc1)NC1CCCCCC1	pPAFAH FP inh 27
Cc1nc(C(F)(F)F)c(C(=O)O)cc1-c1nc(-c2ccccc2)cs1	none
O=C(COc1ccc(C(=O)c2ccc(F)cc2)cc1)NCc1ccc(F)cc1	none
Cc1ccc(C)c(C(=O)Cn2c(NCCO)nc3ccccc32)c1	none
CC(=O)Nc1ccc(S(=O)(=O)NNC(=O)c2cccc(Cl)c2)cc1	none
CC(=O)c1ccc(NC(=S)NC2CCCC(C)C2C)cc1 (centres undefined)	pPAFAH FP inh 34
NC(=O)c1ccsc1NC(=O)c1ccc([N+](=O)[O-])o1	pPAFAH FP inh 36 (no result: Fam108B counter, PME-1 primary, GSTO1 inh)
Cc1cc(C)c(NC(=O)COC(=O)c2cccc3c2C(=O)c2ccccc2C3=O)c(C)c1	PME-1 primary 46
N#Cc1c(NC(=O)CSc2nnc(-c3ccco3)n2-c2ccccc2)sc2c1CCC2	none
O=S(=O)(c1ccc(SCc2ccc(Cl)cc2)nc1)N1CCCC1	none (no result: Fam108B counter, GSTO1 inh)
O=C(CCl)c1ccc2c(c1)CCN2C(=O)C1CC1	GSTO1 inh 57
O=C(OCC(=O)N1CCN(C(=O)c2ccco2)CC1)c1cc(-c2ccco2)nc2ccccc12	pPAFAH FP inh 31
O=C(Oc1c(-c2ccccc2)c(=O)n2c3c(cccc13)CC2)c1ccccc1	pPAFAH FP inh 26
Cc1ccc(C(=O)OCC(=O)N(Cc2ccccc2)C(C)C)cc1C	none (no result: Fam108B counter, PME-1 primary, GSTO1 inh)
N#CCC(N)=C(C#N)C#N	GSTO1 inh 78.8
CC(=O)Nc1ccc(NC(=O)CSc2nnc(-c3ccco3)o2)cc1	none
O=C(COC(=O)CCC1CCCCC1)Nc1ccc(OC(F)F)cc1	pPAFAH FP inh 26.1
CCc1cc(=O)oc2c3c(cc(OCC(=O)NCCCC(=O)O)c12)OC(C)(C)CC3	pPAFAH FP inh 31.7
Cc1nn(CSc2c(F)c(F)c(F)c(F)c2F)c(C)c1[N+](=O)[O-]	none (no result: Fam108B counter, GSTO1 inh)
O=C(NN=C1CCCC1)c1cc(Br)ccc1O	pPAFAH FP inh 30
Cc1cc(=O)n(CCc2ccccc2)c(O)c1C#N	pPAFAH FP inh 30
CNc1ccccc(C(=O)/C=C/c2ccccc2OC)c1=O	pPAFAH FP inh 28
O=C(COC(=O)COc1ccc(Br)cc1)NC1CCCCCC1	none (no result: Fam108B counter, GSTO1 inh)
Cc1cc(C(=O)OCC(=O)c2ccc(Cl)c([N+](=O)[O-])c2)c2cccc(C)c2n1	GSTO1 inh 37
COc1cccc(CN(C)CC(=O)Nc2ccccc2C(C)C)c1	none
Cc1ccc(NC(=O)COC(=O)c2ccccc2-c2nc3ccccc3s2)c(C)c1	none
O=C(CSc1nc2ccccc2o1)Nc1nc2ccccc2s1	none
COc1ccccc1CNC(=O)c1ccccc1C(=O)NC(CC(C)C)C(=O)NCc1ccccc1OC (centres undefined)	none
Cc1ccc(CN2CCN(/N=C/c3ccc(C(=O)O)cc3)CC2)cc1	none
CCOC(=O)c1cccc(C2=CC(=O)C[C@H](c3ccc(OC)c(OC)c3)C2)c1	none (no result: Fam108B counter, GSTO1 inh)
Nc1[nH]ncc1-c1ccc(F)cc1	pPAFAH FP inh 30
Nc1[nH]n(-c2ccccc2)c(=O)c1N=Nc1ccc2c(c1)OCO2	PME-1 primary 33.1
NS(=O)(=O)c1ccc(CCNC(=O)c2ccc3nccnc3c2)cc1	pPAFAH FP inh 30 (no result: Fam108B counter, PME-1 primary, GSTO1 inh)
CCOC(=O)CSc1nc(N)c(C#N)c(-c2ccc(OCC)cc2)c1C#N	none
Cc1ccc(Nc2nnc(SC/C(O)=C(\C#N)c3nc4ccccc4[nH]3)s2)c(C)c1	PME-1 primary 64, pPAFAH FP inh 29
O=C(COC(=O)c1ccc2ccccc2c1)Nc1ncc(C(F)(F)F)cc1Cl	none
COc1cc(/C=N/NC(=O)Cc2ccccc2)cc([N+](=O)[O-])c1O	none
Cc1ccc(C)c(NC(=O)COC(=O)c2cccc3c2C(=O)c2ccccc2C3=O)c1	PME-1 primary 89
CCOc1ccc(CC(=O)Nc2c3c(nn2C(C)(C)C)CS(=O)(=O)C3)cc1	none
CCOC(=O)C1CCN(C(=O)COC(=O)CSc2ccc([N+](=O)[O-])cc2)CC1	pPAFAH FP inh 31.5
Cc1nc2c(C(=O)NCCC(C)C)c[nH]n2c(=O)c1Cc1ccccc1F	pPAFAH FP inh 31
Cc1ccc(C(=O)C(OC(=O)CNS(=O)(=O)c2ccccc2)c2ccccc2)cc1 (centres undefined)	none
CC(=O)Oc1ccc2c(=O)c(Oc3ccccc3)coc2c1OC(C)=O	pPAFAH FP inh 31
COc1ccccc1N1CCN(C(=O)c2cccc(C(=O)N3CCN(c4ccccc4OC)CC3)c2)CC1	none
C[C@H](NC(=O)OCc1ccccc1)c1nnc([C@H](Cc2ccccc2)NC(=O)OC(C)(C)C)o1	pPAFAH FP inh 26
Cc1c(CCO)c(=O)n(-c2ccccc2)n1S(=O)(=O)c1c(Cl)cc(Cl)cc1Cl	GSTO1 inh 37
CN(Cc1cnn(C)c1)S(=O)(=O)c1cccc([N+](=O)[O-])c1	none
CC(C)(C)NC(=O)c1cccc2c1-c1ccccc1C2=O	none
COc1ccc(C(NC(=O)/C=C/c2ccco2)c2ccc(OC)cc2)cc1	pPAFAH FP inh 27
O=C(NC1CCCCC1)C1CCC(=O)N(Cc2cccc(C(F)(F)F)c2)C1 (centres undefined)	none
CCCCNC(=O)c1onc(CS(=O)(=O)c2ccccn2)c1C(=O)NCCCC	none
CCOc1ncccc1C(=O)NNC(=O)CSc1ccc(Cl)cc1	none (no result: Fam108B counter, PME-1 primary, GSTO1 inh)
Cc1ccc(C)c(NC(=O)Cc2nc(CCl)cs2)c1	GSTO1 inh 95.3
CCc1ccc(-c2cc(C(=O)N/N=C/c3c[nH]c4ccccc34)[nH]n2)cc1	PME-1 primary 40
